This is an account of results in PMC4336329 (PLoS ONE, 2015).

In all, about 310,000 compounds went through this assay and about 14,000 (4.5%) showed an effect of 50% or more. The effect is printed as a negative number. The sample holds strong results, similar compounds and a random draw of the others, so the mix is not that of the screen.
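Also: peak tail current of the secondary pulse compared with the same well before compound.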

In the assay the target is human ether-à-go-go-related gene (hERG) potassium channel (human, UniProt Q12809). In words: primary screen, population patch clamp on CHO cells stably expressing hERG; higher = less effect of the substance.
human ether-à-go-go-related gene (hERG) potassium channel, sequence (Q12809 whole entry, looked up): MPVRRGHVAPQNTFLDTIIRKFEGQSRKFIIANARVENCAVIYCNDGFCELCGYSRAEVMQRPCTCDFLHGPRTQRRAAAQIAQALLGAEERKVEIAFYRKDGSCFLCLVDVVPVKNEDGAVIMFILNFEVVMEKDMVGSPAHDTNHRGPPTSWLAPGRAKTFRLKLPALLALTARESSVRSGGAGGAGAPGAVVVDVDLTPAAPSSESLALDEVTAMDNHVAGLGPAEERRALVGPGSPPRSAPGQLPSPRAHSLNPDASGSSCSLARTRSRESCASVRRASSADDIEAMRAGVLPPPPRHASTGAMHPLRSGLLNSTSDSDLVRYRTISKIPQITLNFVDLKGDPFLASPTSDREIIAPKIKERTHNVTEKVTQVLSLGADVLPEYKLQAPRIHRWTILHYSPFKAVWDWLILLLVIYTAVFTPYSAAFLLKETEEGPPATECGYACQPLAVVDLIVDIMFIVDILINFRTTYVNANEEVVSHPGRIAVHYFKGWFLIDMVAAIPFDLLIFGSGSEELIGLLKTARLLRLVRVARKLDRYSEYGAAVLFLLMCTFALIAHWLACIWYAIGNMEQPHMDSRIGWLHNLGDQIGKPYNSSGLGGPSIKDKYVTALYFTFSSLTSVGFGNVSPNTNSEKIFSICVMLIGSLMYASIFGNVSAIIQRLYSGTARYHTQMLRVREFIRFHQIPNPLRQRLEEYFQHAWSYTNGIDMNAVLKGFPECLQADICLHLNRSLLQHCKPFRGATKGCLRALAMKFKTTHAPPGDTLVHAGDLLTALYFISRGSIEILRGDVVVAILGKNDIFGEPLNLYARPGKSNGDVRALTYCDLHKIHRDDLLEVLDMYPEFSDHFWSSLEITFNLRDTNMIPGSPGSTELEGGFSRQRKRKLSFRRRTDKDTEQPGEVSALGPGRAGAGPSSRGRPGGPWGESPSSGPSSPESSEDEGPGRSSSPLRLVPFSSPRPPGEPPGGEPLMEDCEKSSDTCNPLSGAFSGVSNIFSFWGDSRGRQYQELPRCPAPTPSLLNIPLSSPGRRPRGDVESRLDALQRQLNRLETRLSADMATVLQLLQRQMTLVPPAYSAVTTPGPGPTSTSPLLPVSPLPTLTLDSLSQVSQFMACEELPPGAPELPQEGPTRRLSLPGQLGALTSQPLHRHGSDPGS
Take `O=C(NCCN1CCOCC1)c1ccc(Cl)c(Cl)c1`: the “hERG current change (%, negative = inhibition) at 10uM” value turned out to be -2.39%.

For the molecule `OCCCNc1nnc(-c2ccccc2)c2ccccc12`, the “hERG current change (%, negative = inhibition) at 10uM” value amounted to 2.95%.

Take `COc1cccc(OC)c1C(=O)NC(=S)N1CCCCC1c1cccnc1` (stereo not shown): the “hERG current change (%, negative = inhibition) at 10uM” value was -13%.

As for `CCCC1CCC(c2nc(-c3cccnc3)no2)CC1` (stereo not shown), the “hERG current change (%, negative = inhibition) at 10uM” value was 2.03%.

For the molecule `Cc1cc(NC(=O)C(Cl)c2ccccc2)no1` (stereo not shown), the “hERG current change (%, negative = inhibition) at 10uM” value was -0.0237%.

Regarding `CC(=O)c1cccc(OCc2cc(C(=O)N(C)C(C)c3ccccn3)no2)c1` (stereo not shown), the “hERG current change (%, negative = inhibition) at 10uM” value is -4.32%.

Regarding `COc1ccc(/C=N/NC(=O)Cn2cnc3ccccc3c2=O)cc1OC`, the “hERG current change (%, negative = inhibition) at 10uM” value is recorded as -6.77%.

As to `Brc1ccc(-n2cc(-c3ccccc3)c3c(NN4CCOCC4)ncnc32)cc1`, the “hERG current change (%, negative = inhibition) at 10uM” value amounted to -15.7%.

`COc1cc(OC)cc(C(=O)NCCCCNC(=O)c2cc(OC)cc(OC)c2)c1`: the “hERG current change (%, negative = inhibition) at 10uM” value is 4.94%.

As for `O=C(NCCc1cn[nH]c1)C1CCC(=O)N(CCc2cccc(F)c2)C1` (stereo not shown), the “hERG current change (%, negative = inhibition) at 10uM” value is listed as 25.1%.

Turning to `Cc1ccccc1-c1cc(C(=O)NCc2ccco2)n(CC2CC(c3cccnc3)=NO2)n1` (stereo not shown), the “hERG current change (%, negative = inhibition) at 10uM” value amounted to -15.6%.

Consider `CC1(C)O[C@@H]2C[C@H]3[C@@H]4CCC5=CC(=O)C=C[C@]5(C)[C@@]4(F)[C@@H](O)C[C@]3(C)[C@]2(C(=O)CO)O1`, for which the “hERG current change (%, negative = inhibition) at 10uM” value is reported as 13.7%.

In the case of `O=C(Nc1ccc(F)cc1)C(c1ccccc1)N1CCN(S(=O)(=O)c2ccccc2)CC1` (stereo not shown), the “hERG current change (%, negative = inhibition) at 10uM” value is listed as -5.63%.

As for `N#C/C(=C\c1ccc(N2CCOCC2)o1)C(=O)NCCc1ccccc1`, the “hERG current change (%, negative = inhibition) at 10uM” value was -57.9%.

As to `COc1ccccc1N(CC(=O)NC1CCCC1)C(=O)CCC(=O)Nc1ccccn1`, the “hERG current change (%, negative = inhibition) at 10uM” value is 6.68%.

`COCc1cc(C)nc(SCC(=O)c2ccc(O)c(O)c2)c1C#N`: the “hERG current change (%, negative = inhibition) at 10uM” value is recorded as 6.86%.

Take `COC(=O)c1ccccc1NC(=O)N1CCN(C(=O)c2ccco2)CC1`: the “hERG current change (%, negative = inhibition) at 10uM” value is reported as -25%.

For the molecule `COc1ccc(N2CCN(C3CCCN(Cc4ccc(F)c(F)c4)C3)CC2)cc1` (stereo not shown), the “hERG current change (%, negative = inhibition) at 10uM” value was -64.6%.

For `CCCNC(=O)c1ccc(S(=O)(=O)c2ccc(OC)cc2)c([N+](=O)[O-])c1`, the “hERG current change (%, negative = inhibition) at 10uM” value came out at -31.2%.

As to `COc1ccc([N+](=O)[O-])cc1N(CC(O)CN(CC(C)C)CC(C)C)S(=O)(=O)c1ccc(C)cc1.Cl` (stereo not shown), the “hERG current change (%, negative = inhibition) at 10uM” value is reported as -13.7%.

In the case of `C=CCn1c(SC2CCOC2=O)nc2scc(C3CC3)c2c1=O` (stereo not shown), the “hERG current change (%, negative = inhibition) at 10uM” value is given as -64.6%.

`O=C(N/C(=C/c1cccs1)C(=O)N1CCOCC1)c1ccco1`: the “hERG current change (%, negative = inhibition) at 10uM” value is -1.03%.

On to `COc1ccc(N2CC(C(=O)N/N=C/c3ccc(C)cc3)CC2=O)cc1` (stereo not shown), for which the “hERG current change (%, negative = inhibition) at 10uM” value is listed as -18.8%.

In the case of `O=C1CC(c2cccnc2)=NN1c1ccc(Cl)cc1Cl`, the “hERG current change (%, negative = inhibition) at 10uM” value is on record as 12.1%.

For the molecule `Cc1ccsc1C1NC(=O)c2ccccc2N1` (stereo not shown), the “hERG current change (%, negative = inhibition) at 10uM” value amounted to 5.58%.

In the case of `CCCCc1ncc(CN2CCC(CC3CCCCO3)(C(=O)OCC)CC2)[nH]1` (stereo not shown), the “hERG current change (%, negative = inhibition) at 10uM” value is on record as -45%.

`COc1c2ccccc2c(OC)c2ccccc12`: the “hERG current change (%, negative = inhibition) at 10uM” value is on record as 12.9%.

For `COc1ccc(C(=O)NCCc2ccccc2F)cc1OC1CCN(C(C)=O)CC1`, the “hERG current change (%, negative = inhibition) at 10uM” value was 4.19%.

With `CC(C)(C)c1ccc(NC(=S)NCc2cccs2)cc1`, the “hERG current change (%, negative = inhibition) at 10uM” value is 4.35%.

With `Cc1cc(C)n2cc(CSc3nncn3C)nc2n1`, the “hERG current change (%, negative = inhibition) at 10uM” value was 17.2%.

For the molecule `Cc1ccc(C(=O)/C=C/NCc2ccc(F)cc2)cc1`, the “hERG current change (%, negative = inhibition) at 10uM” value is -9.71%.

On to `CCCN(CC(=O)Nc1ccccc1C)C(=O)c1ccc(N2CCCCC2)c([N+](=O)[O-])c1`, for which the “hERG current change (%, negative = inhibition) at 10uM” value is given as -43.7%.

Turning to `CCN(CC)S(=O)(=O)c1ccc(-c2nnc(SCC(N)=O)n2CC)cc1`, the “hERG current change (%, negative = inhibition) at 10uM” value was 35.8%.

For the molecule `Fc1ccc(-c2noc(C3CCN(Cc4cccnc4)CC3)n2)cc1`, the “hERG current change (%, negative = inhibition) at 10uM” value was -51.5%.

Consider `CC1CCCCN1Cc1c(O)ccc2c(=O)c(-c3ccc(Cl)cc3)coc12` (stereo not shown), for which the “hERG current change (%, negative = inhibition) at 10uM” value is recorded as -69.1%.

For the molecule `O=C(Cn1nc(-c2ccccc2)ccc1=O)N1CCOCC1`, the “hERG current change (%, negative = inhibition) at 10uM” value came out at -6.25%.

Take `Cl.NS(=O)(=O)c1ccc(CCNCc2cccnc2)cc1`: the “hERG current change (%, negative = inhibition) at 10uM” value is reported as 18.4%.

Turning to `NC(=O)COC(=O)c1ccc(-c2ccccc2)cc1`, the “hERG current change (%, negative = inhibition) at 10uM” value is given as 14.2%.

Take `Cc1ccc2nc3c(cc(C#N)c(=N)n3Cc3cccnc3)c(=O)n2c1`: the “hERG current change (%, negative = inhibition) at 10uM” value is -60.4%.

Take `CC(C(=O)N1CCCC1)c1ccc([N+](=O)[O-])cc1` (stereo not shown): the “hERG current change (%, negative = inhibition) at 10uM” value amounted to -0.0422%.

Take `CCn1c(CNC(=O)c2cccs2)nnc1SCC(=O)Nc1ccc(Cl)cc1`: the “hERG current change (%, negative = inhibition) at 10uM” value was -57.5%.

On to `C=CCc1ccccc1OCC(O)CN1CCN(CCN2C(=O)c3cccc4cccc(c34)C2=O)CC1.Cl` (stereo not shown), for which the “hERG current change (%, negative = inhibition) at 10uM” value is on record as -57.8%.

Turning to `CC(C)CC(=O)NCC(C)NC(=O)CC(C)C` (stereo not shown), the “hERG current change (%, negative = inhibition) at 10uM” value worked out at 3.51%.

Take `CCCOc1ccc(NC(=O)C2CC(=O)N3CCCN=C3S2)cc1` (stereo not shown): the “hERG current change (%, negative = inhibition) at 10uM” value was -11%.

With `CC1CCC(C(C)C)C(OC(=O)COC(=O)c2ccc(N)cc2)C1` (stereo not shown), the “hERG current change (%, negative = inhibition) at 10uM” value amounted to 6.47%.

Take `CCCCn1c(-c2csc(CCC)c2)n[nH]c1=S`: the “hERG current change (%, negative = inhibition) at 10uM” value is recorded as 14.8%.

As for `CN(c1ccccc1)S(=O)(=O)c1ccc(Cl)c(C(=O)Nc2ccncc2)c1`, the “hERG current change (%, negative = inhibition) at 10uM” value was -5.35%.

Regarding `CCn1c(/C=C/c2c[nH]c3ccccc23)nc2ccccc2c1=O`, the “hERG current change (%, negative = inhibition) at 10uM” value is listed as 20.5%.

For the molecule `CCOC(=O)CSc1nnc(-c2cc(OC)c(OC)c(OC)c2)o1`, the “hERG current change (%, negative = inhibition) at 10uM” value is given as 12.1%.

Regarding `CCCCCNC(=O)C(C)Sc1ccc(Cl)cc1` (stereo not shown), the “hERG current change (%, negative = inhibition) at 10uM” value came to 10.9%.

`Cn1c(OCc2ccc3c(c2)OCO3)nc2c1c(=O)n(Cc1cccc(Cl)c1)c(=O)n2C`: the “hERG current change (%, negative = inhibition) at 10uM” value was -0.643%.

With `CCOc1ccc(OCc2cccc(C(=O)N(CC)CC)c2)cc1`, the “hERG current change (%, negative = inhibition) at 10uM” value is reported as -67.6%.

For `OC1/C(=C/c2ccccc2C(F)(F)F)N2CCC1CC2` (stereo not shown), the “hERG current change (%, negative = inhibition) at 10uM” value is reported as 9.66%.

Turning to `COc1ccc(-c2noc(N3CCC(C(=O)NCc4ccccc4Cl)CC3)n2)cc1`, the “hERG current change (%, negative = inhibition) at 10uM” value is recorded as -11.9%.

Regarding `CCOc1ccccc1CN1CCN(Cc2ccc(C)o2)C(CCO)C1` (stereo not shown), the “hERG current change (%, negative = inhibition) at 10uM” value worked out at -12.9%.
